Measurements taken from PubChem BioAssay (NCATS).
“And” between values parts separate entries of the source, which are not always exact repeats. Equal entries are not always repeated. Inconclusive results are not listed. The source made the active and inactive calls. Unless noted, calls follow the shape of the dose curve; as a rule, active = well fitted curve in the direction sought with a large enough effect; inconclusive = small, poorly fitted or top-dose-only effect, or another doubt; inactive = no such curve, though single readings can be large; an effect the other way counts as inactive or inconclusive.

Tests used:
[1] = biological target: Guanine nucleotide-binding protein G(i) subunit alpha-1 (Homo sapiens) (UniProt P63096); assay: qHTS Assay for Inhibitors of RGS12 GoLoco Motif Activity (Green Fluorophore) (AID 879);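 also: negative values mean loss of peptide binding seen as reduced polarization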
Chain of Guanine nucleotide-binding protein G(i) subunit alpha-1 (Homo sapiens) (P63096 whole entry, looked up): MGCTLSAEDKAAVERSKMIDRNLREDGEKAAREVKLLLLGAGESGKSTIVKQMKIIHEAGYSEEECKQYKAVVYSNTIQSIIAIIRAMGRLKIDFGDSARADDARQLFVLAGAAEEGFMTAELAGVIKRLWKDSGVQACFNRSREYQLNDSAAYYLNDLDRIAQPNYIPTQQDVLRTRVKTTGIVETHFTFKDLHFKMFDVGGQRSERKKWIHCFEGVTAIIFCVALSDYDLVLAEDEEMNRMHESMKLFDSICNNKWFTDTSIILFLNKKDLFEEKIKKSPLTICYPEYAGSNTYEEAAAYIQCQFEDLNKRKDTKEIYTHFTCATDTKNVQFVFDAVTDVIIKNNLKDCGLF
Summary of the method: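 Fluorescence polarization assay: 50 nM Gαi1 with 10 nM FITC-labeled RGS12 GoLoco peptide in 10 mM Tris pH 7.5, 150 mM NaCl, 0.1 mM GDP, 0.05% NP40, 10 min at room temperature with compound.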

[2] = biological target: Cytochrome P450 2C9 (Homo sapiens) (UniProt P11712); assay: qHTS Assay for Inhibitors and Substrates of Cytochrome P450 2C9 (AID 883); also: nearly all actives have a fitted effect of over 60% in size; also: potency is read from the fitted curve at half-maximal effect
Chain of Cytochrome P450 2C9 (Homo sapiens) (P11712 whole entry, looked up): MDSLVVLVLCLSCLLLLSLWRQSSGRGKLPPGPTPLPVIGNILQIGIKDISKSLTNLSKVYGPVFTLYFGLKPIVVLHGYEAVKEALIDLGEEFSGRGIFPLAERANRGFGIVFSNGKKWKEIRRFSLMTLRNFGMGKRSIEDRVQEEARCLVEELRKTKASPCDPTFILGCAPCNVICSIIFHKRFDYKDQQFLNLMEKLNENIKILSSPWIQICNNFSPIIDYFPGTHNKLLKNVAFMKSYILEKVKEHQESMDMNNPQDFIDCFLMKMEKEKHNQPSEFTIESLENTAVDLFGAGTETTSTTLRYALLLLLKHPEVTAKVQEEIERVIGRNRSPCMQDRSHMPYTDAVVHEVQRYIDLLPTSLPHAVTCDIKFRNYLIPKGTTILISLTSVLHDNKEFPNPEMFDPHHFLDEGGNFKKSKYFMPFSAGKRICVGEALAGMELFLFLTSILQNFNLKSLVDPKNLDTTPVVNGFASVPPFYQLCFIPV
Summary of the method: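 Human CYP2C9 (10nM) with Luciferin-H at 100uM (its KM) in 25mM KPO4; compound preincubated 10 min at 37C, then NADPH regeneration for 60 min at 37C. Luciferin read by luminescence after detection reagent; normalized to 57uM sulphaphenazole as full inhibition.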

[3] = biological target: Cytochrome P450 3A4 (Homo sapiens) (UniProt P08684); assay: qHTS Assay for Activators of Cytochrome P450 3A4 (AID 885); also: nearly all actives have a fitted effect of over 65% in size; also: potency is read from the fitted curve at half-maximal effect
Chain of Cytochrome P450 3A4 (Homo sapiens) (P08684 whole entry, looked up): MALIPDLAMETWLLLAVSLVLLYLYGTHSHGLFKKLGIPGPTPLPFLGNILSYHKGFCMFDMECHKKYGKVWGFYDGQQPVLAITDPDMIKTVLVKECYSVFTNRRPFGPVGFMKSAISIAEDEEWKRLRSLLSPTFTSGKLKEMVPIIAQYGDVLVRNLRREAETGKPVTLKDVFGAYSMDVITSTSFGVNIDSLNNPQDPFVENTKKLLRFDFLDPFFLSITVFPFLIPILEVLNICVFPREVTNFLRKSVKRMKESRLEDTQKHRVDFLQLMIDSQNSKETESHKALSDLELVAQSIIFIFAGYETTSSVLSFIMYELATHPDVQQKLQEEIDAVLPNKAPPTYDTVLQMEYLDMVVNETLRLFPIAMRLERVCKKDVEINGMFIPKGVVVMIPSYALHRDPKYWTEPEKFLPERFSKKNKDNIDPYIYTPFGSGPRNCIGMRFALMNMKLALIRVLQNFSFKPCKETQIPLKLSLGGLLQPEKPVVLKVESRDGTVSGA
Summary of the method: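 Steps: enzyme/substrate mix dispensed; compound added, 10 min RT; NADPH regeneration solution added, 60 min RT; luciferin detection buffer stops reaction; 20 min later luminescence measured.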

[4] = Confirmation and Secondary Assay for Modulators of Hemoglobin Beta Chain Splicing at IVS2 654 locus (AID 910);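 also: HeLa cells stably carrying EGFP split by mutant beta-globin IVS2-654 intron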
Summary of the method: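 HeLa cells stably expressing EGFP interrupted by β-globin IVS2-654 intron, seeded overnight in Opti-MEM/2% FCS, then treated 2 days at 37 °C. Restored splicing read as total peak GFP intensity per well by laser scanning cytometry (488 nm excitation, 500–520 nm emission); 500 nM antisense PNA as control.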

[5] = biological target: Cytochrome P450 2D6 (Homo sapiens) (UniProt P10635); assay: qHTS Assay for Inhibitors and Substrates of Cytochrome P450 2D6 (AID 891); also: nearly all actives have a fitted effect of over 60% in size; also: potency is read from the fitted curve at half-maximal effect
Chain of Cytochrome P450 2D6 (Homo sapiens) (P10635 whole entry, looked up): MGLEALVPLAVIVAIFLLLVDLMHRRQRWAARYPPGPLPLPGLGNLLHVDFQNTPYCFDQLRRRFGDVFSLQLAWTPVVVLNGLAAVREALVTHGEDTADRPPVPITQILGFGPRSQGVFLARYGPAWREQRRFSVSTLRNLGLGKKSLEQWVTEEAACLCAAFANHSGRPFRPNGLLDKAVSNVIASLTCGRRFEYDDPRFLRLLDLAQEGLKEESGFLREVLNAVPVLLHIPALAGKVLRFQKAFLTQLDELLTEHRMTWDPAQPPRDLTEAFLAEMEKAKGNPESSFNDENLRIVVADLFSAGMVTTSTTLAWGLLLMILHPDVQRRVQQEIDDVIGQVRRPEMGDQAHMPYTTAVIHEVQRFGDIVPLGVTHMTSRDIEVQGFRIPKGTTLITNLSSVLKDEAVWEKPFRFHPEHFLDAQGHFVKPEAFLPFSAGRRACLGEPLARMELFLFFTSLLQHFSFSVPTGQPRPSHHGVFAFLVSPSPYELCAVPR
Summary of the method: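 Human CYP2D6 (5 nM) with 30 uM Luciferin-ME EGE (at Km) in 100 mM KPO4, compound preincubated 10 min, then NADPH regeneration system for 60 min at room temperature. Luciferin read by luminescence; normalized to 1.43 uM quinidine.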

[6] = biological target: Cytochrome P450 3A4 (Homo sapiens) (UniProt P08684); assay: qHTS Assay for Inhibitors and Substrates of Cytochrome P450 3A4 (AID 884); also: nearly all actives have a fitted effect of over 50% in size; also: potency is read from the fitted curve at half-maximal effect
Summary of the method: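 20 nM human CYP3A4 with 25 uM Luciferin-PPXE (at KM) in 200 mM KPO4, preincubated 10 min with compound; NADPH regeneration started a 60 min RT reaction. Luciferin detected by luminescence, normalized to 57 uM ketoconazole as full inhibition.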

[7] = Cellular Toxicity (caspase-3) Jurkat (AID 655);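 also: cells exposed to compound for 16 h at 37 °C before reading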; also: potency is read from the fitted curve at half-maximal effect
Summary of the method: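 Luminescent Caspase-Glo 3/7 read-out (20 min, room temperature) after 16 h compound treatment at 37 C of 5000 Jurkat cells per well. AC50 derived by Hill-equation fitting, scaled between DMSO basal and 100 uM tamoxifen stimulation.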

[8] = Cellular Toxicity (caspase-3) HUV-EC-C (AID 656)
Summary of the method: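 Luminescent Caspase-Glo 3/7 readout after 16 h, 37 °C compound exposure of HUV-EC-C endothelial cells, 1000 per well, complete medium. AC50 derived by Hill fitting, with DMSO as baseline and 100 uM tamoxifen as full activation.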

[9] = Cellular Toxicity (caspase-3) SHSY5Y (AID 657); also: potency is read from the fitted curve at half-maximal effect
Summary of the method: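 Luminescent Caspase-Glo 3/7 read-out, 1 hr room temperature, follows 16 hours of compound treatment of SH-SY5Y cells at 37 °C. Normalization: DMSO basal, 10 uM staurosporine as 100%; AC50 values from Hill-equation concentration-response fits.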

[10] = Cellular Toxicity (caspase-3) BJ (AID 658)
Summary of the method: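 BJ human foreskin fibroblasts, 1000 cells/well, treated 16 hours at 37 °C in complete medium; caspase 3/7 activity by Caspase-Glo luminescence after 1 hr at room temperature. Normalized to DMSO and 10 uM staurosporine; AC50 from Hill fits.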

[11] = Cellular Toxicity (caspase-3) MRC-5 (AID 659)
Summary of the method: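 MRC-5 human normal lung fibroblasts, 1500 cells/well, treated 16 h at 37 °C in complete medium. Caspase 3/7 measured by Caspase-Glo luminescence after 1 h at room temperature. Normalized to DMSO and 10 uM staurosporine; AC50 from Hill fit.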

[12] = Cellular Toxicity (caspase-3) Mesangial (AID 660); details: Potency: caspase-3 activation;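 also: combined caspase 3 and 7 activity read by Caspase-Glo luminescence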; also: potency is read from the fitted curve at half-maximal effect
Summary of the method: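 Concentration-response qHTS: compound-induced rise in caspase 3/7 luminescence in human mesangial cells after 16 h, normalized to DMSO and 100 uM tamoxifen controls.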

[13] = Cellular Toxicity (caspase-3) SK-N-SH (AID 661); also: potency is read from the fitted curve at half-maximal effect
Summary of the method: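 Caspase 3/7 activation is measured as a luminescence increase from aminoluciferin released by substrate cleavage in SK-N-SH cells after 16 hr compound treatment; values are AC50 from concentration-response curves.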

[14] = Cellular Toxicity (caspase-3) N2a (AID 665);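 also: compound exposure lasted 16 h at 37 °C before readout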
Summary of the method: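 Plated mouse neuroblastoma N2a cells received titrated compounds for 16 h in complete medium. Caspase activity was then detected with a peptide-aminoluciferin luminescent reagent.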

[15] = Cellular Toxicity (caspase-3) NIH 3T3 (AID 666);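 also: caspase signal read after 16 h compound exposure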
Summary of the method: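 Concentration-response qHTS in NIH 3T3 mouse fibroblasts scores caspase-3/7 activation as rising luminescence after 16 hr compound exposure. Signals are scaled between DMSO-only and 100 uM tamoxifen.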

[16] = Cellular Toxicity (caspase-3) Renal Proximal Tubule (AID 667);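 also: cells exposed to compound for 16 hours at 37 °C before detection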
Summary of the method: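 Caspase 3/7 activation measured by luminescent aminoluciferin release in primary rat proximal tubule cells after 16 hr compound exposure at 37 °C. AC50 from Hill-fitted concentration-response, scaled between DMSO and 10 uM staurosporine.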

[17] = biological target: Cytochrome P450 2C19 (Homo sapiens) (UniProt P33261); assay: qHTS Assay for Inhibitors and Substrates of Cytochrome P450 2C19 (AID 899); also: nearly all actives have a fitted effect of over 60% in size; also: potency is read from the fitted curve at half-maximal effect
Chain of Cytochrome P450 2C19 (Homo sapiens) (P33261 whole entry, looked up): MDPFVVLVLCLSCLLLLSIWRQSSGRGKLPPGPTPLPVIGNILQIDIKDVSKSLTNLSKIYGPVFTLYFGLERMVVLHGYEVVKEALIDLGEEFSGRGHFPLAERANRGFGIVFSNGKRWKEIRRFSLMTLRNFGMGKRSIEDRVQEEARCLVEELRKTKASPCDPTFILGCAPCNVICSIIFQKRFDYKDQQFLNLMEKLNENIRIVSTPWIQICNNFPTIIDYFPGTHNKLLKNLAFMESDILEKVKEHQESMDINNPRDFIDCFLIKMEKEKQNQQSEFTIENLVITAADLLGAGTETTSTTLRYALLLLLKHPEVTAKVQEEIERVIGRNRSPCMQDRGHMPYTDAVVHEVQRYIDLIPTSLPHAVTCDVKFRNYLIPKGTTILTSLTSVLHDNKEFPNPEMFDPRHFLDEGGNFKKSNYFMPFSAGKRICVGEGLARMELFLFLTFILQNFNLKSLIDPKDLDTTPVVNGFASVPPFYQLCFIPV
Summary of the method: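 5 nM human CYP2C19 with 10uM Luciferin-H EGE (at KM) in 50mM KPO4, compound preincubated 10 min at 37C, then NADPH regeneration for 60 min at 37C. Luciferin read by luminescence after detection reagent; normalized to 57uM ketoconazole as full inhibition.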

[18] = qHTS Assay for Identification of Small Molecule Antagonists for NFkB Signaling Pathway (AID 895; active = well fitted inhibition curve with a large enough effect in the signal ratio, with a control signal flat, not every such curve was filed as active; the % refers to the signal ratio)
Summary of the method: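 ME-180 NFkB-bla cells (beta-lactamase under NFkB response element), plated overnight, treated with compound then 10 pM TNF alpha (about EC50) for 5 hrs at 37 C. LiveBLAzer FRET read at 460/530 nm emission, 405 nm excitation.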

[19] = Cellular Toxicity (caspase-3) H-4-II-E (AID 663); details: Potency: caspase-3 activation; also: potency is read from the fitted curve at half-maximal effect;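 as to caspase-3 activation: cells exposed to compound for 16 hr before readout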
Summary of the method: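 Rat hepatoma H-4-II-E cells (1500/well) plated 5 hr, then exposed to compound titrations for 16 hr at 37 °C. Caspase-Glo 3/7 luminescence read after 20 min at RT; data normalized to DMSO and 100 uM tamoxifen, AC50 from Hill fits.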

[20] = Cellular Toxicity (caspase-3) Hek293 (AID 664);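 also: cells exposed to compound for 16 h at 37 °C before readout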
Summary of the method: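 Activation of caspase-3/7 is measured as increased luminescence from cleaved peptide-aminoluciferin substrate in HEK293 cells treated 16 hours at 37 °C. AC50 values come from Hill-equation fits of concentration-response data.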

Measured: Potency

c1ccc2nc(N3CCNCC3)ccc2c1
inactive: [1] | [2] | [3] | [4]

O=C(CCCN1CCC(n2c(=O)[nH]c3ccccc32)CC1)c1ccc(F)cc1
active: [5] 6.31 µM

Oc1ccc2[nH]cc(CCCCN3CC=C(c4ccccc4)CC3)c2c1
inactive: [6]
active: [3] 3980 nM

O=C(CCl)c1ccc(Cl)cc1Cl
active: [7] 251 nM | [9] 2510 nM | [13] 1580 nM
inactive: [8] | [10] | [11] | [12] | [14] | [15] | [16] | [6]

CN1[C@@H]2CC[C@H]1CC(OC(=O)c1cc(Cl)cc(Cl)c1)C2 (some centres not stated)
inactive: [1] | [2] | [6] | [17]
active: [5] 100 nM and 7.9 nM

Oc1ccc(Cl)cc1Cc1cc(Cl)ccc1O
inactive: [3]

CN1CCc2cc(Cl)c(O)cc2[C@H]2c3ccccc3CC[C@@H]21
inactive: [6]

CN(C)CC/C=C1\c2ccccc2Sc2ccc(Cl)cc21
active: [5] 2.51 µM

Cc1ccc(N=CN(C)C=Nc2ccc(C)cc2C)c(C)c1
inactive: [4]

O=C(O)c1nn(Cc2ccc(Cl)cc2Cl)c2ccccc12
inactive: [1] | [5] | [17]

CCCCCCCCC(=O)NCc1ccc(O)c(OC)c1
inactive: [1] | [3] | [18] | [4]
active: [2] 3160 nM

Oc1ccc(Cl)cc1Sc1cc(Cl)ccc1O
active: [2] 398 nM | [17] 79.4 nM

c1ccc(-c2ccc(C(c3ccccc3)n3ccnc3)cc2)cc1 (configuration not stated)
inactive: [3]

N#Cc1nn(-c2c(Cl)cc(C(F)(F)F)cc2Cl)c(N)c1S(=O)C(F)(F)F (configuration not stated)
inactive: [3] | [4]

C[C@H](N)[C@H](O)c1ccc(O)c(O)c1
inactive: [1]

O=C1NCN(c2ccccc2)C12CCN(CCCOc1ccc(F)cc1)CC2
active: [5] 0.158 µM

CCCC(C)C1(CC)C(=O)N=C(S)NC1=O (configuration not stated)
inactive: [4]

Clc1ccc(C(OCCN2CCCCC2)c2ccccc2)cc1 (configuration not stated)
inactive: [3] | [4]

O=C(NC(=O)c1c(F)cccc1F)Nc1cc(Cl)c(OC(F)(F)C(F)C(F)(F)F)cc1Cl (configuration not stated)
inactive: [6] | [4]

CCCCCCCCCCCCCCCC[n+]1ccccc1
inactive: [6] | [4]

COP(=O)(OC)OC=C(Cl)Cl
not listed: [1] | [2] | [3] | [4] | [5] | [6] | [17] | [18]
inactive: all other assays above

CNC(=O)Oc1cccc2ccccc12
not listed: [1] | [2] | [3] | [4] | [5] | [17] | [18]
inactive: all other assays above

NC(=O)CN1CCCC1=O
inactive: [1] | [6] | [4]

NC(N)=NCCC[C@H](N)C(=O)O
inactive: [17]

CCCCN(CCCC)CCC(O)c1cc2c(Cl)cc(Cl)cc2c2cc(C(F)(F)F)ccc12 (configuration not stated)
active: [5] 3.98 µM
inactive: [3]

CN(C)C(=O)Oc1cc(OC(=O)N(C)C)cc(C(O)CNC(C)(C)C)c1 (configuration not stated)
inactive: [6] | [4]

CC(C)[N+](C)(CCC(C(N)=O)(c1ccccc1)c1ccccc1)C(C)C
inactive: [6] | [4]
active: [5] 3.98 µM

CC(=O)c1ccc2c(c1)N(CCCN(C)C)c1ccccc1S2
active: [5] 2.51 µM

Oc1c(Br)cc(Br)cc1Br
active: [3] 15800 nM
not listed: [1] | [2] | [4] | [5] | [7] | [17] | [18]
inactive: all other assays above

CCCCCCCCCCCC[N+](C)(C)CCOc1ccccc1
inactive: [8] | [9] | [12] | [20] | [14] | [16]

Clc1ccc(CSC(Cn2ccnc2)c2ccc(Cl)cc2Cl)cc1 (configuration not stated)
inactive: [3] | [4]

COc1ccc(C(=O)N2CCCC2=O)cc1
inactive: [1] | [4]

COC(=O)C1=CCCN(C)C1
inactive: [1] | [6] | [18] | [4]

CN(C)C(=S)SSC(=S)N(C)C
active: [7] 63.1 nM | [12] 398 nM | [6] 15800 nM
not listed: [1] | [2] | [5] | [17] | [18]
inactive: all other assays above

CC[n+]1c(-c2ccccc2)c2cc(N)ccc2c2ccc(N)cc21
not listed: [1] | [2] | [5] | [6] | [15] | [17] | [18]
inactive: all other assays above

C[C@@H]1C[C@@H]([C@H](O)CC2CC(=O)NC(=O)C2)C(=O)[C@@H](C)C1
active: [19] 15800 nM
inactive: [8] | [9] | [10] | [11] | [12] | [13] | [20] | [14] | [16]

CCNc1nc(Cl)nc(NCC)n1
inactive: [6] | [4]

CCC(=O)O[C@H]1CC[C@H]2[C@@H]3CCC4=CC(=O)CC[C@]4(C)[C@H]3CC[C@]12C
inactive: [6]

Clc1ccc(CO/N=C(\Cn2ccnc2)c2ccc(Cl)cc2Cl)c(Cl)c1
inactive: [3] | [4]
